Consider 38 compounds from PubChem BioAssay (NCI).

SMILES strings stand for the structures. About 83,000 compounds went through this panel and 20% of them were active in at least one assay; those are over-represented in the sample as a whole.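 Compound tested at a single concentration for 48 hours in 96-well plates; a percent growth value below 10 was scored as active.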 A number with no mark means an inactive call. Active and inactive are the calls of the source.

The test system of the first assay is NCI-H23 lung. Kind of assay: NCI-60 one-dose screen, 48 h (100 = growth as untreated, 0 = no growth, -100 = all killed). The conditions noted are these: 10 µM unless noted.
On to `O=C(C=P(c1ccccc1)(c1ccccc1)c1ccccc1)CCl`, for which the growth was -23.2% (active).

As for `CS(=O)(=O)Nc1cc(-c2cc3ncc(C#N)c(Nc4ccc(Oc5ccccc5)c(Cl)c4)c3s2)cnc1Cl`, the growth was 56.6%.

As for `O=C(c1ccccc1)N(CCCCl)C(=O)N(CCCCl)C(=O)c1ccccc1`, the growth is 83.1%.

As to `CCCCn1c(-c2ccc(F)cc2)nc2cc(OC)c(OC)cc2c1=O`, the growth was 101%.

Turning to `Oc1c(-c2cc(C(F)(F)F)[nH]n2)cc(Cl)c(OCc2ccc(Cl)cc2)c1-c1ccc(Cl)c(C(F)(F)F)c1`, the growth is 6% (active).

With `Cc1ccccc1N1C(c2ccccc2)=NNC12C=CC(=O)c1c(O)cccc12` (stereo unspecified), the growth was 31.4%.

Turning to `O=C(C(=O)c1cccnc1)c1cccnc1`, the growth is 98.8%.

With `COc1c(B(O)O)cccc1-c1nc2ccc3[nH]ncc3c2c2c1CCCC2`, the growth was 15.5%.

Regarding `COC(=O)c1cc2oc(/C=N/NC(=O)c3cc4oc(-c5cccc(C(F)(F)F)c5)cc4[nH]3)cc2n1Cc1ccccc1`, the growth was 93.1%.

With `Fc1ccc(-c2nnc(N3CCOCC3)c3ccccc23)cc1`, the growth is 111%.

As to `COc1cc(C)c2c(=O)c3c(oc2c1)C(=O)c1c(O)c(OC)cc(O)c1C3=O`, the growth is -2.42% (active).

For the compound `COc1ccc(C2=CC(c3ccc(OC)cc3Br)N3C=CSC3=N2)cc1` (stereo unspecified), the growth was 96.9%.

With `CC1=C(C(=O)Nc2ccc(F)cc2)C(c2ccc(Cl)cc2)C2=C(CC(C)(C)CC2=O)N1` (stereo unspecified), the growth was 86%.

With `Cc1ccc(NC(=O)c2nc(S(C)=O)oc2-c2ccc(F)cc2)cc1Nc1nccc(-c2cccnc2)n1` (stereo unspecified), the growth is 50%.

In the case of `COc1ccc(C(=O)c2c(N)nc3n2CCCC3)cc1OC`, the growth is 109%.

As for `CC1CN(CCCOC(=O)Nc2ccc(Cl)cc2)CCN1C(C)(C)C` (stereo unspecified), the growth is 101%.

On to `CCN(CC)c1ccc2nc3c4ccccc4c(=O)cc-3n(-c3ccccc3)c2c1`, for which the growth is -3.45% (active).

With `C=CCOc1c(Br)cc(Br)cc1Br`, the growth was 53.1%.

Regarding `Brc1ccccc1Cn1c(-c2cncs2)nc2ccccc21`, the growth is 85.4%.

Turning to `CCN(CC)CCCNc1cccc2c(C)cc(OC)nc12`, the growth was 90.5%.

As to `O=C(NO)c1ccc(NCc2csc3ccccc23)cc1`, the growth is 48.5%.

Take `CCNS(=O)(=O)c1ccc(C)cc1`: the growth is 100%.

`CC(=O)[C@@]1(O)[C@H](C)C[C@H]2[C@@H]3C=C(C)C4=Cc5c(cnn5-c5ccccc5)C[C@]4(C)[C@H]3[C@@H](O)C[C@@]21C`: the growth was 32.4%.

For `O=C1OC(c2ccc(-c3ccccc3)cc2)=C/C1=C/c1c(Cl)cccc1Cl`, the growth is 94.7%.

For the compound `COc1ccc(-c2nc(-c3ccccc3OCc3ccccc3OC)nc(C)c2C(C)=O)cc1`, the growth was 74.8%.

As for `COc1ccc(C2CC(c3cccc(Nc4ccnc5cc(Cl)ccc45)c3)=NN2c2ccccc2)cc1` (stereo unspecified), the growth was 80%.

Take `Cc1cc(C)c2c(NC(=O)Nc3ccc(Cl)c(Cl)c3)n[nH]c2n1`: the growth is 101%.

With `COc1ccc(/C(=C\c2ccc3c(c2)OCO3)C(=O)Nc2nc3ccc(F)cc3s2)cc1OC`, the growth was 93.2%.

On to `Cc1[nH]n(C(=O)c2ccncc2)c(=O)c1N=Nc1ccc(O)c(C(=O)O)c1`, for which the growth is 106%.

With `Cc1cc(NC(=O)C2c3ccccc3C(=O)N(CC(C)C)C2c2cccs2)no1` (stereo unspecified), the growth is 47.6%.

For `CC(C)N=C1CCCC1C(=S)SSC(=S)C1CCCC1=NC(C)C` (stereo unspecified), the growth was 75.5%.

Consider `COCCCNCC(=O)Nc1c(C)cccc1C`, for which the growth is 110%.

Regarding `Clc1ccc(Nc2ncnc3c2sc2ncccc23)cc1`, the growth is 3.68% (active).

In the case of `CNC(=O)c1cc(Oc2ccc(NC(=O)c3nc(S(C)(=O)=O)sc3-c3ccc(F)cc3)cc2)ccn1`, the growth is 94.8%.

As for `O=C(/C=C/c1ccccc1)C(Br)C(Br)c1ccccc1` (stereo unspecified), the growth was 29.4%.

As to `C#CC[C@@H]1C[C@]2(C)[C@H]3CC[C@@H]4[C@H]5C(C(=C)C)CC[C@]5(C(=O)NCCN(CCN)CCN)CC[C@@]4(C)[C@]3(C)CC[C@H]2C(C)(C)[C@H]1OC(C)=O` (stereo partly specified), the growth is 77.3%.

For `[Ag].[Ag].[NH-]S(=O)(=O)c1ccc(N=Nc2cc(N=Nc3ccc(S([NH-])(=O)=O)cc3)c3c(NC(=O)C(Cl)Cl)cccc3c2OC(=O)C(Cl)Cl)cc1.[c-]1nccs1.[c-]1nccs1`, the growth was 93.8%.

Regarding `Oc1ccc(-c2cnc(-c3ccccc3)[nH]2)c(O)c1`, the growth is 108%.

The next assay has as its system NCI-H226 lung. Described as above. The conditions noted are these: 10 µM unless noted.
With `O=C(C=P(c1ccccc1)(c1ccccc1)c1ccccc1)CCl`, the growth was -70.7% (active).

Consider `CS(=O)(=O)Nc1cc(-c2cc3ncc(C#N)c(Nc4ccc(Oc5ccccc5)c(Cl)c4)c3s2)cnc1Cl`, for which the growth is 64.3%.

Regarding `O=C(c1ccccc1)N(CCCCl)C(=O)N(CCCCl)C(=O)c1ccccc1`, the growth is 94.9%.

`CCCCn1c(-c2ccc(F)cc2)nc2cc(OC)c(OC)cc2c1=O`: the growth was 93.8%.

As to `Oc1c(-c2cc(C(F)(F)F)[nH]n2)cc(Cl)c(OCc2ccc(Cl)cc2)c1-c1ccc(Cl)c(C(F)(F)F)c1`, the growth was -13.2% (active).

In the case of `Cc1ccccc1N1C(c2ccccc2)=NNC12C=CC(=O)c1c(O)cccc12` (stereo unspecified), the growth is 87.8%.

For `O=C(C(=O)c1cccnc1)c1cccnc1`, the growth is 115%.

Regarding `COc1c(B(O)O)cccc1-c1nc2ccc3[nH]ncc3c2c2c1CCCC2`, the growth was -10.6% (active).

As for `COC(=O)c1cc2oc(/C=N/NC(=O)c3cc4oc(-c5cccc(C(F)(F)F)c5)cc4[nH]3)cc2n1Cc1ccccc1`, the growth was 109%.

Consider `Fc1ccc(-c2nnc(N3CCOCC3)c3ccccc23)cc1`, for which the growth is 97.2%.

Take `COc1cc(C)c2c(=O)c3c(oc2c1)C(=O)c1c(O)c(OC)cc(O)c1C3=O`: the growth is 30.7%.

With `COc1ccc(C2=CC(c3ccc(OC)cc3Br)N3C=CSC3=N2)cc1` (stereo unspecified), the growth is 66.6%.

On to `CC1=C(C(=O)Nc2ccc(F)cc2)C(c2ccc(Cl)cc2)C2=C(CC(C)(C)CC2=O)N1` (stereo unspecified), for which the growth was 84.1%.

In the case of `Cc1ccc(NC(=O)c2nc(S(C)=O)oc2-c2ccc(F)cc2)cc1Nc1nccc(-c2cccnc2)n1` (stereo unspecified), the growth was 51.7%.

Regarding `COc1ccc(C(=O)c2c(N)nc3n2CCCC3)cc1OC`, the growth was 96.9%.

Turning to `CC1CN(CCCOC(=O)Nc2ccc(Cl)cc2)CCN1C(C)(C)C` (stereo unspecified), the growth is 96.4%.

`CCN(CC)c1ccc2nc3c4ccccc4c(=O)cc-3n(-c3ccccc3)c2c1`: the growth was 5.4% (active).

On to `C=CCOc1c(Br)cc(Br)cc1Br`, for which the growth was 81.5%.

As to `Brc1ccccc1Cn1c(-c2cncs2)nc2ccccc21`, the growth was 70.5%.

As to `CCN(CC)CCCNc1cccc2c(C)cc(OC)nc12`, the growth was 91%.

On to `O=C(NO)c1ccc(NCc2csc3ccccc23)cc1`, for which the growth is 64.8%.

Take `CCNS(=O)(=O)c1ccc(C)cc1`: the growth is 103%.

For the compound `CC(=O)[C@@]1(O)[C@H](C)C[C@H]2[C@@H]3C=C(C)C4=Cc5c(cnn5-c5ccccc5)C[C@]4(C)[C@H]3[C@@H](O)C[C@@]21C`, the growth was 63.3%.

Turning to `O=C1OC(c2ccc(-c3ccccc3)cc2)=C/C1=C/c1c(Cl)cccc1Cl`, the growth was 84.1%.

As to `COc1ccc(-c2nc(-c3ccccc3OCc3ccccc3OC)nc(C)c2C(C)=O)cc1`, the growth was 81.5%.

On to `COc1ccc(C2CC(c3cccc(Nc4ccnc5cc(Cl)ccc45)c3)=NN2c2ccccc2)cc1` (stereo unspecified), for which the growth was 89%.

With `Cc1cc(C)c2c(NC(=O)Nc3ccc(Cl)c(Cl)c3)n[nH]c2n1`, the growth is 108%.

Take `COc1ccc(/C(=C\c2ccc3c(c2)OCO3)C(=O)Nc2nc3ccc(F)cc3s2)cc1OC`: the growth was 87.1%.

Consider `Cc1[nH]n(C(=O)c2ccncc2)c(=O)c1N=Nc1ccc(O)c(C(=O)O)c1`, for which the growth is 86.3%.

With `Cc1cc(NC(=O)C2c3ccccc3C(=O)N(CC(C)C)C2c2cccs2)no1` (stereo unspecified), the growth was 103%.

Consider `CC(C)N=C1CCCC1C(=S)SSC(=S)C1CCCC1=NC(C)C` (stereo unspecified), for which the growth is 90.6%.

In the case of `COCCCNCC(=O)Nc1c(C)cccc1C`, the growth was 106%.

For the compound `Clc1ccc(Nc2ncnc3c2sc2ncccc23)cc1`, the growth is 31.5%.

For the compound `CNC(=O)c1cc(Oc2ccc(NC(=O)c3nc(S(C)(=O)=O)sc3-c3ccc(F)cc3)cc2)ccn1`, the growth is 101%.

Turning to `O=C(/C=C/c1ccccc1)C(Br)C(Br)c1ccccc1` (stereo unspecified), the growth is -36.8% (active).

Consider `C#CC[C@@H]1C[C@]2(C)[C@H]3CC[C@@H]4[C@H]5C(C(=C)C)CC[C@]5(C(=O)NCCN(CCN)CCN)CC[C@@]4(C)[C@]3(C)CC[C@H]2C(C)(C)[C@H]1OC(C)=O` (stereo partly specified), for which the growth is 65.9%.

Take `[Ag].[Ag].[NH-]S(=O)(=O)c1ccc(N=Nc2cc(N=Nc3ccc(S([NH-])(=O)=O)cc3)c3c(NC(=O)C(Cl)Cl)cccc3c2OC(=O)C(Cl)Cl)cc1.[c-]1nccs1.[c-]1nccs1`: the growth is 90.8%.

For the compound `Oc1ccc(-c2cnc(-c3ccccc3)[nH]2)c(O)c1`, the growth is 86.2%.
